Compound activity as filed in PubChem.
TDP1 cell noCPT = qHTS for Inhibitors of human tyrosyl-DNA phosphodiesterase 1 (TDP1): qHTS in cells in absence of CPT; DT40 Tdp1-/- hTDP1 cells, no CPT, ATP luminescence, 48 h; 420,000 tested, 15% active; Potency, µM (highest dose often 46.2 µM), for the others: at the top dose activity change, negative = growth inhibition, actives largely listed as inhibitors; AID 686978, 2013; further: potency means the concentration at half of the fitted maximal effect; nearly all actives have a fitted effect of over 55% in size
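Chicken DT40 Tdp1-/- cells complemented with human TDP1, screened without camptothecin (DMSO vehicle only), 400 cells/well. Compounds pin-transferred, cells incubated at 37 °C for at least 48 hr. Growth read as ATP-dependent luminescence (CellTiter-Glo, 30 min at RT).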
DT40 TDP1 CPT = qHTS for Inhibitors of human tyrosyl-DNA phosphodiesterase 1 (TDP1): qHTS in cells in presence of CPT; chicken DT40 Tdp1-/-;hTDP1 cells + 20 nM CPT, ATP luminescence, 48 h; Potency, µM (top dose mostly 46.2 µM), without a hit: at the top dose activity change, negative = growth inhibition, actives largely listed as inhibitors; 420,000 tested, 12% active; AID 686979, 2013; further: potency means the concentration at half of the fitted maximal effect; nearly all actives have a fitted effect of over 55% in size
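Chicken DT40 Tdp1-/- cells stably complemented with human TDP1 were seeded at 400 cells/well in medium containing 20 nM camptothecin, exposed to pin-transferred compounds, and grown at 37 °C for at least 48 hr. Viability was read as ATP luminescence.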
IL-1B inflam inh = qHTS for Inhibitors of Inflammasome Signaling: IL-1-beta AlphaLISA Primary Screen | AID 743279, 2014 | THP-1 LPS/ATP IL-1B secretion, AlphaLISA, 16 h; active compounds read low | activity change, % at 57.5 µM | 360,000 tested, 4.7% active; in the data active means activity change below about -50%; inconclusive means mostly about -30% to -49%
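THP-1 cells pretreated 1 hr with compounds (up to 57.5 uM final), then stimulated with LPS (250 ng/mL final) plus ATP (1.25 mM final); secreted IL-1B measured by AlphaLISA after 16 hr, decreased signal indicating inhibition.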
ALOX12 inh = Primary qHTS assay for inhibitors of human arachidonate 12S-lipoxygenase (ALOX12): Round 2 | purified 12hLO, xylenol orange hydroperoxide absorbance | Potency, µM (titrated, usually from 108 µM), without a hit: at the top dose activity change, negative = inhibition, hits mostly inhibitors | 580,000 tested, 1.1% active; further: potency means the concentration at half of the fitted maximal effect
Target sequence (P18054 whole entry, looked up): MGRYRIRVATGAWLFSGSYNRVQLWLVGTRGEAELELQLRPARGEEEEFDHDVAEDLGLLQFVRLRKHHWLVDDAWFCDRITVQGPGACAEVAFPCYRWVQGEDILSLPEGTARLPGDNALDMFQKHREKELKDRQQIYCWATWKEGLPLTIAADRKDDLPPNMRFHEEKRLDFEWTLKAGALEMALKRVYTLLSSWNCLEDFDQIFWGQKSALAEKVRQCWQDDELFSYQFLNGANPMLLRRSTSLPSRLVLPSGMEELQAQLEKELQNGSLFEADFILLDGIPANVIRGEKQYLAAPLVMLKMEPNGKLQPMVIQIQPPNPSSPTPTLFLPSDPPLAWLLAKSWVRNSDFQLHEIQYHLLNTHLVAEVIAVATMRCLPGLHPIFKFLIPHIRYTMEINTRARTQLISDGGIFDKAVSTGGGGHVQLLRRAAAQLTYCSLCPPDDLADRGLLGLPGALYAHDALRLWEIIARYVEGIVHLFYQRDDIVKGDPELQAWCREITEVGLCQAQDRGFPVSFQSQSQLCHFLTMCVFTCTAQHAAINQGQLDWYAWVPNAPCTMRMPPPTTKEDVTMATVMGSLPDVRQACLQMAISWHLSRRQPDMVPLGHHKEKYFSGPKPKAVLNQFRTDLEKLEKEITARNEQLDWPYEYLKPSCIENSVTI
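Purified human 12hLO (150 nM final) in 25 mM Hepes, 0.01% Triton X-100, pH 7.0 was preincubated 15 min at room temperature with compound. Then 40 uM arachidonic acid was added, 30 min. Hydroperoxide was read by Fe-XO absorbance ratio 573/405 nm.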
HT1080 IDH1KD tx = qHTS for induction of synthetic lethality in tumor cells producing 2HG: qHTS for the HT-1080-IDH1KD cell line; HT-1080 IDH1 knockdown viability, ATP luminescence, 48 h; Potency, µM (titrated, usually from 46.1 µM), for inactives: at the highest dose activity, negative = toxicity, actives largely listed as cytotoxic; 360,000 tested, 2% active; AID 686971, 2013;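 further: potency means the concentration at half of the fitted maximal effect; 0% = DMSO wells and -100% = cell-free medium wells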
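HT-1080-IDH1KD cells (IDH1 knocked down), 750/well in RPMI with 5% FBS, treated with compound 48 h at 37 degrees C. Viability by CellTiter-Glo luminescence, normalised to DMSO and no-cell wells; concentration-response curves classed.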
HT1080NT lethal = qHTS for induction of synthetic lethality in tumor cells producing 2HG: qHTS for the HT-1080-NT fibrosarcoma cell line. AID 686970, 2013. Potency, µM (doses to about 46.1 µM), without a hit: at the top dose activity, negative = less viability, usual class: cytotoxic. HT-1080-NT fibrosarcoma viability, CellTiter-Glo ATP luminescence, 48 h. 360,000 tested, 1.6% active;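 further: NT is the 2HG producing partner of a matched IDH1 knockdown line; potency means the concentration at half of the fitted maximal effect; 0% = DMSO-treated cells and -100% = media-only wells without cells; nearly all actives have a fitted effect of over 55% in size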
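A 48-hour cytotoxicity screen used HT-1080-NT cells plated 2 hours before compound delivery. ATP-based CellTiter-Glo luminescence measured viability, normalized to DMSO and no-cell controls.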
The depositor's hits bear a star; u = inconclusive; x = not tested or not shown; ! = not confirmed by another sample; [ ] = dose if it differs, or a comment. This excerpt belongs to a sample that is enriched for hits. Unless noted, the call rests on the fitted dose curve; in most records, active means well fitted curve in the direction sought with a large enough effect; inconclusive means small, poorly fitted or top-dose-only effect, or another doubt; inactive means no such curve, though single readings can be large; an effect the other way counts as inactive or inconclusive. Unless noted, on the % scale 0 is the no-effect control and ±100 the full control effect.

SMILES	TDP1 cell noCPT	DT40 TDP1 CPT	IL-1B inflam inh	ALOX12 inh	HT1080 IDH1KD tx	HT1080NT lethal
COc1ccc(CCNC(=S)NC(=O)c2ccc(Br)cc2)cc1OC	u	u	23	28µM*	-5%	1%
CCOCCCN1C(=O)c2[nH]nc(-c3ccccc3O)c2C1c1ccc(CC)cc1 (stereo not given)	16µM*	21µM*	x	u	x	x
CC1=NN(C(=O)Cc2ccccc2)C(O)(c2cccnc2)C1 (stereo not given)	5.2µM*	4.6µM*	22	4%	u	u
CC(C)CC(OC(=O)CC1Sc2ccccc2NC1=O)C(=O)NC1CCCC1 (stereo not given)	u	-6%	0	2%	-1%	-5%
Cn1c(=O)c2ccccc2n(Cc2cccc(F)c2)c1=O	u	u	-8	2%	-15%	-8%
COC(=O)C1=C(C)N(C)C(=NCc2ccc(OC)cc2)NC1c1ccc(F)cc1 (stereo not given)	x	x	x	-18%	x	x
C=CCN1[C@@H](C)COc2cccc(N3CCCC3)c2S1(=O)=O	x	x	x	10%	x	x
Cc1ccc(C(=O)Nc2ccc(C(=O)N(C)C)cc2)cc1	x	x	x	-19%	x	x
CCCNC(=O)COC(=O)c1ccc2ccccc2n1	x	x	x	-52%	x	x
COc1ccc(C)cc1Nc1n[n+](-c2ccccc2)c(-c2ccc(C(=O)O)cc2)s1	-9%	-7%	39	18µM*	-1%	7%
COc1ccc(N2CSC3=C(C#N)C(c4cc(OC)c(OC)cc4OC)CC(=O)N3C2)c(OC)c1 (stereo not given)	u	u	25	28µM*	-3%	-11%
O=C1CCCCCN1CCNc1nc2ccccc2o1	x	x	x	24%	x	x
Cc1ccc(C(=O)NC(C)(C)C)cc1I	x	x	x	-25%	x	x
CN(C)Cc1cc(C[C@@H]2C[C@H](NS(=O)(=O)c3ccc(F)cc3)C2(C)C)no1	x	x	x	34%[176 µM]	x	x
Nc1ccc(Cl)c[n+]1Cc1cccc2cccnc12	u	-23%	9	0%	-4%	-22%
CC(NC(=O)c1ccccc1NC(=O)c1nsc2ccccc12)c1ccccc1 (stereo not given)	u	u	x	-20%	x	x
CC(C)(C)n1ncc2c(=O)n(CC(=O)NCc3ccccc3)cnc21	6.5µM*	8.2µM*	27	6%	16µM*	16µM*
CO[C@@H]1[C@@H](OC)[C@H](C)[C@@](O)(CC(=O)O)O[C@H]1[C@H](C)[C@H]1O[C@@]2(CC[C@@](C)([C@H]3CC[C@@](C)([C@@H]4O[C@@H]([C@H]5O[C@](C)(O)[C@H](C)C[C@@H]5C)C[C@@H]4OC4C[C@H](OC)[C@@H](OC)[C@H](C)O4)O3)O2)C[C@H](O)[C@H]1C (stereo not given in full)	0.34µM*	0.6µM*	x	-2%[22.9 µM]	x	x
Cc1ccccc1CN1C2=NCCN2c2ccccc21	u	u	-5	u	10%	-9%
CCOC(=O)c1c(NC(=O)C(=O)N/N=C/c2ccccc2O)sc2c1CCCCC2	3.3µM*	2.9µM*	40	-14%	u	u
CCn1c(/C=N/c2nc3ccccc3n2C)nc2ccccc21	-12%	-3%	20	11%	u	u
CC(NC(=O)c1ccc(OC2CCN(Cc3ccccn3)CC2)cc1)c1ccccc1 (stereo not given)	18µM*	u	-17	2%	-10%	-1%
CSc1ccc(CN(C)CC(=O)NC(=O)NC2CCCC2)cc1	x	x	x	11%	x	x
O=C(CSc1nccc(=O)[nH]1)Nc1cccc2ccccc12	-2%	23%	32	-7%	3%	1%
O=C1OC[C@H]2CCCN2C(=O)[C@@H](CC(=O)N(CCO)Cc2ccccc2)C/C=C\CC[C@@H]1Cc1ccc(F)cc1	21µM*	18µM*	-9	-29%	2%	1%
SMILES	TDP1 cell noCPT	DT40 TDP1 CPT	IL-1B inflam inh	ALOX12 inh	HT1080 IDH1KD tx	HT1080NT lethal
C[C@H](O)c1c(-c2ccc(Cl)cc2)noc1C(=O)N(C)C	x	x	x	21%[176 µM]	x	x
CCOc1ccc(CCNC(=O)CCc2c(C)nc3c(c(C)nn3-c3ccccc3)c2C)cc1OCC	13µM*	15µM*	x	-24%	x	x
Cc1ccc(NC(=O)C2CCCN(S(=O)(=O)c3ccc(C)cc3)C2)cc1 (stereo not given)	16µM*	16µM*	x	-10%	x	x
CN(Cc1cccc(F)c1)C(=O)c1ccc(S(=O)(=O)N2CCOCC2)cc1	-11%	0%	-6	188%	-1%	0%
Cc1c(C(=O)c2ccccc2)c2ccccn2c1CCc1ccccn1	-21%	u	-74*	-13%	-1%	-13%
CCN1CCN(Cc2c(O)ccc3oc(C)c(C(=O)Nc4cccc(Cl)c4C)c23)CC1	21µM*	8.2µM*	x	u	x	x
CN(C)S(=O)(=O)c1ccc(NC(=O)/C=C/c2ccccc2Cl)cc1	23µM*	u	-27	-13%	-27%	-12%
CN1CCc2c(c3ccccc3n2Cc2ccccc2)C1	18µM*	16µM*	-19	-1%	16µM*!	u
Cc1cc(C(=O)N[C@@H]2CN(c3ncccn3)C[C@H]2CO)c(C)o1	x	x	x	-2%	x	x
Cc1ccc(S(=O)(=O)CCC(=O)Nc2nc(-c3ccncc3)cs2)cc1	18µM*	23µM*	u	-1%	-2%	1%
CCOc1cc2c(cc1O)C(=NO)CC1C2CCC2(C)C(O)CCC12 (stereo not given)	0.052µM*	0.18µM*	-1	0%	u	0.29µM*
COc1ccc(/C=C\C(=O)Nc2cccc3cccnc23)cc1OC	x	x	x	-6%	x	x
CCOC(=O)c1ccc2ncc(C(=O)OCC)c(NCCCOC(=O)c3ccccc3)c2c1	x	x	x	-47%	x	x
CC(=O)Nc1ccc(-c2csc(N/N=C\c3ccncc3)n2)cc1	u	-24%	-3	-4%	4%	9%
Cn1cnc([N+](=O)[O-])c1Oc1ccccc1	u	18µM*	u	8%	-15%	-12%
c1ccc(OCCN2CCN(C(c3ccccc3)c3ccccc3)CC2)cc1	15µM*	u	-22	u	-14%	-13%
COCCNc1ncccc1-c1noc([C@@H]2CCCN2Cc2ccccn2)n1	x	x	x	61%[176 µM]	x	x
